In PubChem BioAssay (NCI):
This is part of a sample that, as a whole, favours compounds with a hit. Of some 83,000 tested, about 20% had one in any assay.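 Method: cells in 96-well plates; compound added at one concentration; 48 h incubation; percent growth measured; values under 10 scored active.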 Active and inactive are the calls of the source.

System: NCI-H522 lung
Assay: NCI-60 one-dose screen, 48 h (100 = growth as untreated, 0 = no growth, -100 = all killed)
Conditions: 10 µM unless noted

Structure (SMILES) | growth
CCCCCCC(=O)NC1=C(N2CC2)C(=O)C(NC(=O)CCCCCC)=C(N2CC2)C1=O | 39.2% (inactive)
COc1ccc(/C=C\c2cc(OC)c(OC)c(OC)c2)cc1NS(=O)(=O)c1ccc(Cl)cc1 | 25.9% (inactive)
CC[C@H](C)[C@H](NC(=O)[C@H]1CCCCN1C)C(=O)N(C)[C@H](CC(=O)c1nc(C(=O)N[C@@H](Cc2ccccc2)C[C@H](C)C(=O)O)cs1)C(C)C | -9.54% (active)
C[C@]12C[C@@H](CO)[C@H](O)C[C@@H]1CC[C@@H]1[C@@H]2CC[C@]2(C)[C@@H](O)CC[C@@H]12 | 77.7% (inactive)
[Cl][Hg][c]1cc[c]([Hg][Cl])o1 | 2.99% (active)
NC(=S)c1cn(C2OC(CO)C(O)C2O)c2ncnc(N)c12 (centres undefined) | -38.6% (active)
COC(=O)CC[C@H](Cc1ccccc1)NC(=O)c1csc([C@@H](C[C@H](C(C)C)N(C)C(=O)[C@@H](NC(=O)[C@H]2CCCCN2C)C(C)C)OC(C)=O)n1 | 9.28% (active)

System: A549/ATCC NSCLC
Assay: as above
Conditions: 10 µM unless noted

Structure (SMILES) | growth
O=C(CCl)c1ccc([N+](=O)[O-])o1 | 106% (inactive)
CCCCCSC1C2C(=O)C(Br)=CC13CCNc1c(O)c4c5c(c13)=[N+]2CCC=5C=N4 (centres undefined) | -52.1% (active)
COc1ccc(C/C(C)=C(\c2ccc(OCCN3CCOCC3)cc2)c2ccc(OC(=O)Cc3ccccc3)cc2)cc1 | 0.132% (active)
Cn1cc(-c2csc(-c3cn(CCCCN4CCCCC4)c4ccc(F)cc34)n2)c2cccnc21 | 92.6% (inactive)
COc1ccc2c(c1)c(-c1nc(-c3cn(C)c4ncccc34)cs1)cn2CCCCN1CCCCC1 | -56.4% (active)
C[n+]1c(/C=C/c2ccc(N(CCCl)CCCl)cc2)sc2ccccc21 | 40.2% (inactive)
C=CC[Se]C(=O)c1ccccc1OC(C)=O | 0.797% (active)
CC(=O)OC1CCC2C3CCC4=C/C(=N/OC(=O)c5ccc(N(CCCl)CCCl)cc5)CCC4(C)C3CC(C)C12 (centres undefined) | 56.6% (inactive)
CCCCCCCC[n+]1ccc2ccccc2c1 | 88.7% (inactive)
Cn1cccc1C1CC(=O)N(CCC[Se]C#N)C1=O (centres undefined) | -38.6% (active)
C[Se]C(=O)c1ccccc1OC(C)=O | 59.2% (inactive)
O=C1Nc2ccccc2C2c3cccn3-c3ccccc3CN12 (centres undefined) | 34.4% (inactive)
CCOC(=O)[C@@H](C)C[C@H](Cc1ccccc1)NC(=O)c1csc([C@@H](C[C@H](C(C)C)N(C)C(=O)[C@H](CCC(C)C)NC(=O)[C@H]2CCCCN2C)OC(C)=O)n1 | 8.64% (active)
COC(=O)[C@H](C[C@H](Cc1ccccc1)NC(=O)c1csc([C@@H](C[C@H](C(C)C)N(C)C(=O)[C@@H](NC(=O)[C@H]2CCCCN2C)C(C)C)OC(C)=O)n1)NC(=O)OCc1ccccc1 | 18.8% [8.5 µM] (inactive)
CC1(C)N=C(N)N=C(N)N1c1ccc(OCCCNC(=O)Nc2ccc(S(=O)(=O)F)cc2)c(Cl)c1 | 18% (inactive)
O=C(CN1CCN(C(=O)c2ccco2)CC1)Nc1ccc(Cl)cc1C(=O)c1ccccc1Cl | 77.2% (inactive)
Cc1cc(N(CCCl)CCCl)ccc1C=Nc1ccccc1-c1ccccc1 | 59.6% (inactive)
Cn1cc(-c2csc(-c3cn(CCN4CCOCC4)c4ccccc34)n2)c2cccnc21 | 63% (inactive)
CCOC(=O)[C@@H](C)C[C@H](Cc1ccccc1)NC(=O)c1csc([C@@H](C[C@H](C(C)C)N(C)C(=O)[C@H](CC)NC(=O)[C@H]2CCCCN2C)OC(C)=O)n1 | 7.92% (active)
ClC1=C(Cl)C(Cl)(C2(Cl)C(Cl)=C(Cl)C(Cl)=C2Cl)C(Cl)=C1Cl | 45% (inactive)
O=C([O][Hg][CH2]C1OCCOC1[CH2][Hg][O]C(=O)c1ccccc1)c1ccccc1 (centres undefined) | 101% (inactive)
COc1ccc([As]=[As]c2ccc(OC)c(NCS(=O)(=O)O)c2)cc1NCS(=O)(=O)O (centres undefined) | 69.4% (inactive)
[Cl][Hg][n]1c(-c2ccco2)nc2ccccc21 | 100% (inactive)
CCC[CH2][Sn]([CH2]CCC)([CH2]CCC)[O]c1ccc(Cl)cc1Cl | -82% (active)
NC(CCl)CCl | 102% (inactive)
CN1CCC(c2c[nH]c3ccccc23)C1 (centres undefined) | 122% (inactive)
CCCCCCCCCCCCCCCCCC1OC[C@@H](COC(=O)O[C@@H](C(=O)O[C@H]2C[C@@]3(O)[C@@H](OC(=O)c4ccccc4)[C@@H]4[C@]5(OC(C)=O)CO[C@@H]5C[C@H](O)[C@@]4(C)C(=O)[C@H](OC(C)=O)C(=C2C)C3(C)C)[C@@H](NC(=O)c2ccccc2)c2ccccc2)O1 (some centres undefined) | 47.5% (inactive)
